Compound activity: PubChem BioAssay, several laboratories
Bead autofluor – counter-screen for toxin protease inhibitors: compound fluorescence; hit rate 3.1% among 360,000; AID 624483; fluorescence intensity (test concentration not listed); compound autofluorescence counterscreen, microsphere flow cytometry; active compounds read high; in the data active = fluorescence intensity above about 16000; inconclusive = no clear call, values can overlap the other calls
BoNT F protease – BoNT F light chain protease inhibition. Multiplex microsphere protease cleavage assay, flow cytometry. inhibition, % at 10 µM. hit rate 0.22% among 360,000; in the data active = inhibition above about 35%, passing the limit was not always enough; inconclusive = no clear call, values can overlap the other calls; also: plate controls were buffer without enzyme for full effect and enzyme alone for no effect
BoNT A protease – blocks Botulinum neurotoxin A light chain protease; hit rate 0.17% among 360,000; multiplex microsphere protease substrate cleavage, flow cytometry; AID 588499; inhibition, % at 10 µM; also: plate controls were buffer without enzyme for full effect and enzyme alone for no effect
Anthrax LF prot – blocks Bacillus anthracis lethal factor protease; P15917; multiplex microsphere protease cleavage assay, LF; inhibition, % at 10 µM; hit rate 0.12% among 360,000; AID 588501; also: plate controls were buffer without enzyme for full effect and enzyme alone for no effect
DUSP3 inh – DUSP3 (human) phosphatase inhibition | hit rate 0.52% among 290,000 | P51452 | recombinant VHR phosphatase, pNPP absorbance | AID 1654 | inhibition, % at 13.3 µM; in the data active = inhibition above about 50%
Target sequence (P51452 whole entry, looked up): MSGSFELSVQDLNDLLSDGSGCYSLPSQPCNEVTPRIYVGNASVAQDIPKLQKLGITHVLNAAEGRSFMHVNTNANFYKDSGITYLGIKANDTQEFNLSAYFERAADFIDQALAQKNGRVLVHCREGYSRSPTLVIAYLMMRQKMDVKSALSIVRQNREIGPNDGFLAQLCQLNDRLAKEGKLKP
MazF activator – MazEF (E. coli) toxin RNase activation; activation, % at 20 µM; FAM/BHQ RNA-DNA oligo cleavage fluorescence, 5 h; P0AE70; hit rate 0.32% among 350,000; in the data active = activation above about 50%
Target sequence (P0AE70 whole entry, looked up): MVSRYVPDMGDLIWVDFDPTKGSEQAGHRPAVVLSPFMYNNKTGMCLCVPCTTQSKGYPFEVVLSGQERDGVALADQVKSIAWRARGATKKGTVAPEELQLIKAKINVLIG
* hit, by the source's call; ? = inconclusive; nt = no result shown; + = active, no number; ! = a repeat was not active. Hits are enriched below; roughly 4.1% of the tested compounds scored in any of these assays. Rule as the data show it, unless noted: active = inhibition above about 30%; inconclusive = no clear call, values can overlap the other calls; inactive = below that.

SMILES	Bead autofluor	BoNT F protease	BoNT A protease	Anthrax LF prot	DUSP3 inh	MazF activator
Cc1ccc(-c2nc3sc4c(c3c(=O)n2N)CC(C)(C)OC4)cc1	11003	-2	-2	2	2	6
Cc1cc2cc(CNC(=S)NCc3ccccc3)ccc2n1C	2043	-120	45*	-80	6	23
Cc1ccc(Oc2ccc(NC(=O)CCC(=O)OCC(=O)c3cccs3)cc2)cc1C	16284*	-1	0	-7	24	-2
Cc1ccc(N2CCN(S(=O)(=O)N(C)C)CC2)cc1C	4356	0	1	-8	-5	2
O=C(/C=C/c1ccc(Cl)cc1)N1CCN(Cc2ccccc2)CC1	3103	-10	0	10	-2	8
COc1ccccc1C(=O)COC(=O)c1c(-c2ccccc2)noc1C	nt	nt	nt	nt	nt	-1
CCOC(=O)C1CCCN(C(=O)/C(=C/c2ccco2)NC(=O)c2ccccc2)C1 (stereo not drawn)	3868	-8	-3	31*	26	1
O=C(Cn1c(-c2ccccc2)noc1=O)Nc1ccc(N2CCCCCC2)cc1	25078*	-12	-5	-5	-1	2
O=C(O)CCCCCNC(=O)c1ccncc1	19428*	0	?	-5	24	-11
Cc1cc(C)cc(CC2CC(=O)N(c3cc(C)on3)C2=O)c1 (stereo not drawn)	19958*	0	0	1	4	-4
CCCCNC(=O)Nc1cc(C)on1	20643*	-6	-3	0	-4	-4
C=C(C)COc1cc2oc(=O)c(CC(=O)N3C[C@H]4C[C@@H](C3)c3cccc(=O)n3C4)c(C)c2cc1Cl	5802	-9	-1	-6	20	0
Nc1c(C(=O)c2ccc(Br)s2)oc2ccccc12	3810	11	10	8	28	64*
O=C(O)C(Cc1c[nH]c2ccccc12)N1C(=O)c2ccccc2C1=O (stereo not drawn)	3274	3	0	-3	52*!	-3
COc1ccc(Cl)cc1C(=O)NCCN1CCOCC1	nt	nt	nt	nt	17	-2
CCCNc1cc(C)c(C#N)c2nc3ccccc3n12	3286	1	0	-7	-9	10
CCc1nc2c(OCc3c(C)noc3C)cccn2c1N(C)C(=O)c1ccccc1F	4470	-3	-1	0	nt	nt
CCc1c(C)[nH]n(-c2ccc(Oc3ccccc3)c(S(=O)(=O)O)c2)c1=O	22582*	-2	?	-1	22	-5
CSc1ccc(/C=N/NC(=O)c2ccc(O)cc2)cc1	2582	23	2	-1	60*	-2
COC(=O)c1cn(C)c2ccc(S(=O)(=O)N3CCOCC3)cc2c1=O	4284	-2	-1	-5	16	6
COc1ccc(NC(=O)c2oc3ccccc3c2NC(=O)c2ccco2)c(OC)c1	23875*	-4	-2	-1	15	1
COC(=O)c1ccc(NC(=O)c2ccccc2SC)cc1	16827*	-2	-3	-2	45	8
O=C(O)CC1(O)C(=O)N(Cc2ccccc2)c2ccccc21 (stereo not drawn)	2603	-3	-1	-2	26	0
CC[C@]12c3[nH]c4cc(-c5ccco5)ccc4c3CCN1C(=O)[C@@H](CC(=O)NCCCOC)C[C@@H]2C(=O)N1CCN(C(=O)c2ccco2)CC1	3477	-7	0	-4	nt	1
CCOc1cccc(CN2CCN(c3cccc(C(F)(F)F)c3)CC2)c1O	7873	-6	0	-2	3	0
SMILES	Bead autofluor	BoNT F protease	BoNT A protease	Anthrax LF prot	DUSP3 inh	MazF activator
CCNc1ccc(Br)cc(C(=O)/C=C/c2c(Cl)cccc2Cl)c1=O	6714	16	59*	29	0	3
COc1ccc(C(C#N)N2CCC(c3ccccc3)=N2)cc1 (stereo not drawn)	3855	14	0	6	-12	5
O=C(NCc1cccs1)c1ccccc1C(=O)NCc1cccs1	23472*	-5	?	1	-24	7
CN1CCN(C(=O)c2ccc(Cc3cn(C)c4ccccc34)nc2)CC1	3645	-4	0	1	nt	nt
Cc1ccc(C)c(NC2=NS(=O)(=O)c3ccccc32)c1	11458	-2	0	-2	1	-4
COc1cc(CNC(=O)C2CC(O)CN2C(=O)Nc2ccccc2)cc(OC)c1OC (stereo not drawn)	2812	-1	0	2	nt	3
Cn1c(=O)c(NC2CCCCC2)c2c3c(cccc31)C(=O)c1ccccc1-2	8853	11	44*	23	12	-495
CCN(CC)S(=O)(=O)c1ccc(S(=O)(=O)N(CC(=O)Nc2ccccc2)Cc2ccco2)cc1	22492*	3	4	0	0	5
CCOC(=O)C1=C(C)c2ccccc2N(S(=O)(=O)C(F)(F)F)C1C(=O)OCC (stereo not drawn)	3915	-2	0	4	nt	7
COc1cc(OC)c(OC)cc1CN1CCN(c2ccccc2OC)CC1	24136*	-5	?	1	10	-3
CN(C)CCCNC(=O)c1ccccn1	16671*	-4	-1	1	12	8
O=C(Oc1cccnc1)c1cc(S(=O)(=O)N2CCCCC2)ccc1Cl	21012*	7	5	0	-15	6
N/C(=N\OC(=O)COc1ccc(Br)cc1)c1ccncc1	2463	-5	-1	2	3	3
Cc1onc(-c2c(Cl)cccc2Cl)c1C(=O)NCc1ccccn1	10814	-6	-1	-1	15	10
COCCCNC(=O)c1cn(C)c(=O)c2c1c1ccccc1n2C	3680	-10	0	-3	9	7
CCCn1nnnc1NCc1ccc(N(CC)CC)cc1	4598	-2	-4	3	-16	555*
COC(=O)c1cc(OC)c(OC)cc1NC(=O)CN1CCCCC1	22761*	-4	0	-4	3	-4
Cc1ccc(S(=O)(=O)Nc2ccc(C(=O)N3CCOCC3)cc2)cc1	3783	-9	1	12	2	2
CCOC(=O)/C=C1\CC(=O)Nc2nonc2N1	22714*	1	1	1	-9	9
CCn1cc(C(=O)NCc2ccco2)c(=O)c2cc(S(=O)(=O)N3CC(C)CC(C)C3)ccc21 (stereo not drawn)	19725*	0	0	1	10	0
Cc1cc2nc3c(=O)[nH]c(=S)[nH]c3nc2cc1NC(=O)C(F)(F)F	4037	-17	-5	-2	6	+
CCCNC(=O)c1cc(-c2ccc(OC)cc2)on1	16440*	1	0	-2	31	-6
COc1cccc(/C=C/C(=O)N2CCN(S(=O)(=O)c3ccccc3)CC2)c1	4055	-5	0	-11	nt	3
COC(=O)c1cc(C)sc1NC(=O)c1cccnc1	24838*	-10	-7	-1	12	1
